The panel holds about 83,000 compounds, 20% with a hit somewhere; the sample as a whole holds those more often.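 Single-dose data. Exposure time 48 hours. Values below 10 considered active.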 Unmarked numbers belong to inactive results. The source made the active and inactive calls.
Legend:
Test in all cases: NCI-60 one-dose screen, 48 h (100 = growth as untreated, 0 = no growth, -100 = all killed)
Details in all cases: 10 µM unless noted
NCI-H23 lung = system: NCI-H23 lung
NCI-H226 lung = system: NCI-H226 lung
NCI-H322M lung = system: NCI-H322M lung
HOP-62 NSCLC = system: HOP-62 NSCLC
NCI-H460 lung = system: NCI-H460 lung
HOP-92 NSCLC = system: HOP-92 NSCLC
NCI-H522 lung = system: NCI-H522 lung
A549/ATCC NSCLC = system: A549/ATCC NSCLC
786-0 renal = system: 786-0 renal
COLO 205 colon = system: COLO 205 colon
DU-145 prostate = system: DU-145 prostate
K-562 leukemia = system: K-562 leukemia
MALME-3M melanoma = system: MALME-3M melanoma
MDA-MB-231 breast = system: MDA-MB-231 breast
RXF 393 renal = system: RXF 393 renal
SF-268 CNS = system: SF-268 CNS
SF-295 CNS = system: SF-295 CNS
SF-539 CNS = system: SF-539 CNS
UACC-257 melanoma = system: UACC-257 melanoma
M14 melanoma = system: M14 melanoma

SMILES	growth (NCI-H23 lung)	growth (NCI-H226 lung)	growth (NCI-H322M lung)	growth (HOP-62 NSCLC)	growth (NCI-H460 lung)	growth (HOP-92 NSCLC)	growth (NCI-H522 lung)	growth (A549/ATCC NSCLC)	growth (786-0 renal)	growth (COLO 205 colon)	growth (DU-145 prostate)	growth (K-562 leukemia)	growth (MALME-3M melanoma)	growth (MDA-MB-231 breast)	growth (RXF 393 renal)	growth (SF-268 CNS)	growth (SF-295 CNS)	growth (SF-539 CNS)	growth (UACC-257 melanoma)	growth (M14 melanoma)
CCN1CCN(C(=O)[C@]23CC[C@@H](C)[C@H](C)[C@H]2C2=CC[C@@H]4[C@@]5(C)C/C(=C/c6cccc(OC)c6OC)C(=O)C(C)(C)[C@@H]5CC[C@@]4(C)[C@]2(C)CC3)CC1	42.9%	46.2%	83.7%	57.7%	20.1%	46.9%	52.9%	36.1%	49.7%	32.2%	57.3%	16.3%	35.2%	36.5%	30.2%	45.5%	50.7%	58.5%	46.4%	29.5%
COc1ccc(NC(=O)c2ccc3c(c2)nc(-c2cc4ccccc4[nH]c2=O)n3-c2cc(C(C)(C)C)[nH]n2)cc1	90.4%	99%	91.7%	98.7%	97.4%	90.8%	72.8%	93.7%	92.4%	96.4%	103%	82.4%	101%	98.2%	77.3%	79.3%	89.9%	94.9%	97.7%	96.1%
COc1cc(-c2c(C#N)c(-c3cccs3)nc3c2c(-c2ccccc2)nn3-c2ccccc2)ccc1O	98.4%	91.2%	96.6%	74.5%	77.5%	93.5%	69.8%	58.3%	85.4%	89.7%	85.6%	66.2%	87.2%	87.8%	94.4%	80.4%	98.2%	93.5%	81.3%	89.3%
Fc1ccc(Nc2nnc(-c3ccc(Cl)cc3)o2)cc1	95%	93.8%	103%	89.5%	105%	95.5%	74%	81.3%	104%	94.2%	107%	70.6%	95.6%	85.9%	100%	99.3%	102%	103%	88.9%	95.4%
N#Cc1c(-c2ccco2)nc2c(c(-c3ccccc3)nn2-c2ccccc2)c1-c1ccc(O)cc1	99.7%	73.3%	81.9%	-50% (active)	49.8%	76.1%	19.3%	46.9%	59.1%	3.62% (active)	75.8%	15.7%	35%	82.4%	101%	67.6%	66.6%	82.5%	60.6%	65.6%
C[C@H]1[C@H]2C3=CC[C@@H]4[C@@]5(C)C/C(=C/c6ccco6)C(=O)C(C)(C)[C@@H]5CC[C@@]4(C)[C@]3(C)CC[C@@]2(C(=O)N2CCOCC2)CC[C@@H]1C	44.2%	83.8%	95.3%	105%	94.9%	78.4%	38%	70.4%	95.5%	94.1%	88.1%	27.4%	83.3%	90.5%	62%	85.8%	81.4%	82.7%	88.4%	76.9%
Cc1cc(N=O)cc(C(C)(C)C)c1O	97%	85.8%	95.6%	90%	101%	73%	90.2%	73.5%	103%	92.3%	103%	98.2%	88.4%	95.1%	105%	100%	99%	103%	75.1%	92.2%
COc1cc2nc(Cl)nc(Nc3cccc(C(=O)/C=C/c4ccc(Cl)cc4)c3)c2cc1OC	80.9%	88.1%	83.1%	86.8%	91.3%	78.3%	77.6%	78.2%	64.8%	86.9%	88.2%	11.3%	88.2%	73.7%	62.7%	85.7%	80.6%	50%	94%	70.2%
O=C1NC(c2ccc(Cl)c(Cl)c2)=C/C1=C\c1ccccc1	84.8%	57.7%	79%	69.1%	18.6%	72.1%	79%	55.1%	9.12% (active)	65.2%	95.9%	72.6%	63.3%	69.9%	65.2%	92.3%	52.2%	84.7%	98.2%	90.9%
N=C(N)N=Nc1ccc(O)cc1	68% [100 µM]	73.5% [100 µM]	80.2% [100 µM]	76.9% [100 µM]	84.1% [100 µM]	84% [100 µM]	37.7% [100 µM]	93.3% [100 µM]	28.9% [100 µM]	57.2% [100 µM]	80.4% [100 µM]	17% [100 µM]	85.2% [100 µM]	103% [100 µM]	20.8% [100 µM]	77.5% [100 µM]	8.54% [100 µM] (active)	15.2% [100 µM]	95.6% [100 µM]	81.6% [100 µM]
CC(C)c1cc(C(=O)O)c(O)c(C(C)C)c1.CC(C)c1cc(C(=O)O)c(O)c(C(C)C)c1.[Mn]	110%	103%	110%	112%	102%	-39.3% (active)	79.5%	99.9%	101%	112%	108%	94.8%	103%	103%	129%	96.2%	107%	105%	98.8%	107%
C#Cc1cccc(NC(=O)C2CCCN(C(=O)CCl)C2)c1 (centres undefined)	-27% [8.25 µM] (active)	1.82% [8.25 µM] (active)	111% [8.25 µM]	87.8% [8.25 µM]	97.5% [8.25 µM]	98.3% [8.25 µM]	-53.6% [8.25 µM] (active)	86.1% [8.25 µM]	89.5% [8.25 µM]	27.2% [8.25 µM]	102% [8.25 µM]	20.2% [8.25 µM]	3.83% [8.25 µM] (active)	81.5% [8.25 µM]	67% [8.25 µM]	78.3% [8.25 µM]	85.4% [8.25 µM]	79.9% [8.25 µM]	79.7% [8.25 µM]	20.6% [8.25 µM]
Fc1ccc2c(c1)c(-c1nc(-c3c[nH]c4ncccc34)cs1)cn2CCCN1CCCCC1	84.9%	80%	80.6%	65.3%	13%	45.4%	94.3%	65.7%	61.9%	-73.1% (active)	66.7%	-58.8% (active)	49.8%	55.3%	69.4%	66.6%	93.2%	61.4%	100%	-81% (active)
CCSc1sc(-c2ccc(C)cc2)nc1[P+](c1ccccc1)(c1ccccc1)c1ccccc1	-13.9% (active)	-4.39% (active)	-16.7% (active)	-10.3% (active)	-40.5% (active)	-38.3% (active)	-10.4% (active)	3.64% (active)	5.86% (active)	-26% (active)	4.57% (active)	0.0447% (active)	-28.4% (active)	-24.8% (active)	-37% (active)	7.81% (active)	-11.3% (active)	9.93% (active)	-3.94% (active)	-8.96% (active)
COC(=O)[C@]12CC[C@@H](C)[C@H](C)[C@@H]1C1=CC(=O)[C@@H]3[C@@]4(C)C[C@@H](O)[C@H](O)[C@@]5(C)COC(=C45)C[C@@]3(C)[C@]1(C)CC2	76.9%	81.6%	88.4%	50.8%	34.6%	45.6%	51%	41.6%	78.5%	40.8%	92.7%	14.2%	68%	45.8%	63.1%	80.8%	61.3%	54.1%		27.4%

From PubChem BioAssay (NCI)
